Rows were chosen to be rich in hits. Some 2.8% of all compounds tested hit in one or more screens of this group.
N-glyco inh: increase of ERlucT glycosylation luciferase signal, primary screen, N-linked glycosylation inhibitor project, D54 ERlucT cells, luminescence, set 2; D54 ERlucT glycosylation luciferase reporter, 24 h; percent of 100 nM tunicamycin response; reporter increase, % at 12.5 µM; 360,000 compounds, 0.23% hits; AID 588692, 2011;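 active means mean luciferase reporter signal, scaled so untreated is 0 and the glycosylation-blocking control 100, at or above a set limit in every replicate; inconclusive means mean reaches the limit but not every replicate does; inactive means mean below the limit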;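 further: luciferase carries N-glycosylation sites so blocking glycosylation raises the light; 0% = median of neutral control wells and 100% = median of 100 nM tunicamycin wells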
LMP1 NFkB inh: EBV LMP1-driven NF-kappaB luciferase reporter inhibitors, primary screen, cell-based, luminescence, single point. LMP1-induced NF-kappaB luciferase reporter cells. inhibition, % at 12.5 µM. 350,000 compounds, 0.69% hits. AID 504558, 2011; in the data active means inhibition above about 41%; inconclusive means no clear call, values can overlap the other calls;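 further: 0% = neutral control wells and 100% = reference inhibitor control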
NSD2 inh: NSD2 histone methyltransferase inhibitors, primary screen, biochemical, AlphaScreen, single concentration, set 2. inhibition, % at 12.5 µM. NSD2 peptide methylation, 120 min. 310,000 compounds, 0.54% hits. Histone-lysine N-methyltransferase NSD2 (Homo sapiens), O96028; in the data active means inhibition above about 50%
Target sequence (O96028 whole entry, looked up): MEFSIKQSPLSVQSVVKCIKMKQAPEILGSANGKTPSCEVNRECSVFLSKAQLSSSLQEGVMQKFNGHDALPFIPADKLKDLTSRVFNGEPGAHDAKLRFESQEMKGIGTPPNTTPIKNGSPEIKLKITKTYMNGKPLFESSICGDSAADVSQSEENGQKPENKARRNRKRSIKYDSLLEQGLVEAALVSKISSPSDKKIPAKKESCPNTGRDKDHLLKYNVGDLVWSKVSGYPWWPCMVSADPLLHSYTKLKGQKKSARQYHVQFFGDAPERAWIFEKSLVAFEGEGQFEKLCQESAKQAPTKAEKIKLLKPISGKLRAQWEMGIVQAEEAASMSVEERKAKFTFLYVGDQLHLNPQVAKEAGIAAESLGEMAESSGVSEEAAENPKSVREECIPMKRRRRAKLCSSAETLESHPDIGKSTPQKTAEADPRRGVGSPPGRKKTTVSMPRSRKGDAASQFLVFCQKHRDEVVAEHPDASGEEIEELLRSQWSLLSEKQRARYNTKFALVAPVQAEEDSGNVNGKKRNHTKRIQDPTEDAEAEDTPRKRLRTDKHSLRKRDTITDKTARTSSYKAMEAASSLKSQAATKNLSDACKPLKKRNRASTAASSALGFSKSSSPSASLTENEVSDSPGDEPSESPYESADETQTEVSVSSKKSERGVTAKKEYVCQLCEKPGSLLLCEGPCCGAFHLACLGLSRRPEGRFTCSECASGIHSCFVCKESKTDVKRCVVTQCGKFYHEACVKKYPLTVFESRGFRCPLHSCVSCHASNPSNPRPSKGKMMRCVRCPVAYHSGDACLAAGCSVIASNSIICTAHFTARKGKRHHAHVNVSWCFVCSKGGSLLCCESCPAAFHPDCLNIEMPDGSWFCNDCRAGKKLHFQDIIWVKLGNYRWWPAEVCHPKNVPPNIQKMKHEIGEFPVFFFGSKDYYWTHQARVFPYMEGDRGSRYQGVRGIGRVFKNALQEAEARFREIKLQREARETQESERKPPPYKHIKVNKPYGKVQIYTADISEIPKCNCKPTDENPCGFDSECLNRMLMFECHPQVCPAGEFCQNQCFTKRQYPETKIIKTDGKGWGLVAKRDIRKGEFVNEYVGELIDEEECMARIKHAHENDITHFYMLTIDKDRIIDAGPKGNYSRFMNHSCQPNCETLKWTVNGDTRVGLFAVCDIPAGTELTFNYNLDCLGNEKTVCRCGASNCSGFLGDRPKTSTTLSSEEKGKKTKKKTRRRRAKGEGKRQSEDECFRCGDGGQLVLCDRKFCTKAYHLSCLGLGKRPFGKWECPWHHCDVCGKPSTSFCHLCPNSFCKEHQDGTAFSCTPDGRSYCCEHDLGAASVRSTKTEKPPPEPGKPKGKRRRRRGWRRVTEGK
Shn3 inh set2: reduction of Shn3 3'UTR firefly luciferase signal, primary screen, Schnurri-3 inhibitor project, cell-based, Clone20 osteoblasts, set 2; Clone20 osteoblast Shn3 3'UTR firefly luciferase, 24 h; inhibition, % at 12.5 µM; 360,000 compounds, 0.52% hits;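 active means mean inhibition of at least 75% with every replicate also reaching 75%; inconclusive means mean inhibition at least 75% but some replicate below; inactive means mean inhibition below 75%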;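 further: 0% = median of neutral control wells and 100% = pilot-screen positive control compound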
Env fusion inh: inhibitors of HIV-1 Env-driven cell-cell fusion, primary screen, HeLa-JRFL effector, CEM21 target cells, luciferase; 360,000 compounds, 1.1% hits; AID 651610, 2012; inhibition, % at 12.3 µM;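 active means mean replicate inhibition score of at least 50 and every replicate individually at or above 50; inconclusive means only one of the two criteria met; inactive means mean below 50 and not all replicates reaching 50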;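 further: 0% = plate neutral controls and 100% = maraviroc near 300 nM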
PAX8 reporter: inhibitors of PAX8-driven TPO luciferase reporter, primary screen, RMG-I cells, single concentration. SteadyGlo, 24 h. inhibition, % at 12.6 µM. 360,000 compounds, 1.2% hits;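 active means mean replicate inhibition at least 60% with every replicate also reaching 60%; inconclusive means only one of the two criteria is met; inactive means mean below 60% and not all replicates reaching 60%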;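 further: luciferase light reporting Pax8 driven TPO promoter activity; plate controls were median of neutral control wells for no effect and mitoxantrone controls for full effect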
Active calls of the source: *; ? = inconclusive; . = no result given; [ ] = remark or other dose.

SMILES	N-glyco inh	LMP1 NFkB inh	NSD2 inh	Shn3 inh set2	Env fusion inh	PAX8 reporter
C/C=C/c1ccccc1[C@H]1[C@H](C#N)N(C(=O)c2cccnc2)[C@H]1CO	.	.	.	.	-8.9[16.7 µM]	8.4
CC(C)C(=O)Nc1ccc2c(c1)C(=O)N(C)[C@@H]1CC[C@@H](CC(=O)N[C@H](C)c3ccccc3)O[C@H]1CO2	.	.	.	.	6.3[16.7 µM]	36.9
OCCCn1c(C2CCCN2c2nc(-c3ccc(F)cc3)cs2)nc2cc(C(F)(F)F)ccc21 (stereo not drawn)	-3.1	-17.9	.	17.0	15.5	22.7
CCOC(=O)[C@@H]1[C@H]2COc3ccc(Br)cc3[C@@H]2N2C(=O)N(c3cccc(F)c3)C(=O)[C@@]12C	-2.0	-7.2	.	58.8	75.2*	-6.3
CC(=O)Nc1ccc2cc3ccc(NC(C)=O)cc3nc2c1	36.3*	-8.0	.	-20.5	-60.6	-78.9
C[C@@H]1CN([C@@H](C)CO)C(=O)c2cc(NC(=O)c3ccncc3)ccc2O[C@H]1CN(C)Cc1ccncc1	.	.	.	.	66.7*[16.7 µM]	20.0
Cc1cc(-c2ccc(N3CCOCC3)cc2)nc2ccccc12	2.0	-23.5	-14.9	-43.0	-106.1	-63.0
CC(C)NC(=O)N(C)C[C@H]1Oc2cc(-c3cncnc3)ccc2S(=O)(=O)N([C@H](C)CO)C[C@H]1C	.	.	.	.	-0.7[16.7 µM]	.
O=C(CCCN1C(=O)/C(=C/c2ccccc2Cl)SC1=S)NNC(=O)c1ccc(Cl)cc1Cl	0.0	38.3	0.9	42.2	56.6*	21.2
COc1cccc2c1C(=O)c1c(O)c3c(c(O)c1C2=O)C[C@@](O)(C(=O)CO)C[C@@H]3OC1CC(N)C(O)C(C)O1 (stereo partly drawn)	-8.5	61.9*	9.2	87.2*	-200.8	81.4*
COc1ccc(S(=O)(=O)N(C)C[C@H]2Oc3ccc(NC(=O)c4ccncc4)cc3CC(=O)N([C@H](C)CO)C[C@H]2C)cc1	.	.	.	.	-5.9[16.7 µM]	.
COc1ccc2c3c(n(C)c2c1)[C@H](CO)N(C(=O)C1CCOCC1)CC31CCN(Cc2cccc(F)c2)CC1	.	.	.	.	55.1*[16.7 µM]	.
C[C@@H]1CN([C@@H](C)CO)C(=O)c2c(c3ccccc3n2C)-c2ccccc2CO[C@@H]1CN(C)C(=O)C1CC1	.	.	.	.	-6.3[16.7 µM]	7.7
COc1cccc(/C=N/NC(=O)c2c(C)nc3ccc(Br)cn23)c1O	-12.6	63.5*	-1.6	?	.	.
COc1ccc(NC(=O)N2C[C@@H](O)COC[C@@H]3O[C@@H](CC(=O)N4CCOCC4)CC[C@H]32)cc1	.	.	.	.	.	-0.7
CCCC(=O)N(C1CC(C)C(C#N)(C#N)C1(C#N)C#N)N(C)C (stereo not drawn)	-8.5	27.5	.	96.6*	-56.1	67.6*
Cc1nc(-c2ccccc2)sc1-c1nc(-c2ccncc2)ncc1S(=O)(=O)c1ccccc1	57.1*	-5.2	-0.2	13.1	.	.
COc1cccc(N2CCN(C(=O)c3ccc(CS(=O)c4ccc(C)cc4)o3)CC2)c1 (stereo not drawn)	23.6	11.6	30.0	31.0	-45.2	66.2*
C[C@H](C(=O)N(C)C[C@@H]1OCc2ccccc2-c2c(n(C)c3ccccc23)C(=O)N([C@@H](C)CO)C[C@H]1C)c1ccccc1	.	.	.	.	67.0*[16.7 µM]	.
C[C@H](CO)N1C[C@H](C)[C@@H](CN(C)S(=O)(=O)c2ccc(Cl)cc2)OCCCC[C@H](C)Oc2ccc(NS(=O)(=O)c3ccccc3)cc2C1=O	.	.	.	.	.	75.9*
O=C(Nc1ccccc1)OCCCc1ccccc1	2.9	-20.0	-21.5	-6.2	-23.5	-73.2
Cc1[nH][nH]c(=O)c1C(c1ccc(-c2ccc(Cl)c(Cl)c2)o1)c1c(C)[nH][nH]c1=O	46.5*	17.2	.	37.3	.	.
CCSc1nc2ccc(OC)cc2cc1C#N	-1.1	77.6*	-3.2	-39.3	-316.9	.
